Measured values published in the supplement of paper PMC11732987, “Enantioselective OTUD7B fragment discovery through chemoproteomics screening and high-throughput optimisation” (Communications Chemistry, 2025).
A number with no mark means an inactive call.

Key:
Test in all cases: log2 ratio of Biotin-Ahx-Ub-VS probe labelling (fragment/DMSO); higher = less target engagement (more negative = stronger competition), active = hit call of the paper (q ≤ 0.05, log2 ratio ≤ -1)
Conditions in all cases: compound concentration: 200 uM; treatment time: 3 h
ALG13 = target: T1, ALG13 (UniProt Q9NP73)
T1 sequence (whole entry): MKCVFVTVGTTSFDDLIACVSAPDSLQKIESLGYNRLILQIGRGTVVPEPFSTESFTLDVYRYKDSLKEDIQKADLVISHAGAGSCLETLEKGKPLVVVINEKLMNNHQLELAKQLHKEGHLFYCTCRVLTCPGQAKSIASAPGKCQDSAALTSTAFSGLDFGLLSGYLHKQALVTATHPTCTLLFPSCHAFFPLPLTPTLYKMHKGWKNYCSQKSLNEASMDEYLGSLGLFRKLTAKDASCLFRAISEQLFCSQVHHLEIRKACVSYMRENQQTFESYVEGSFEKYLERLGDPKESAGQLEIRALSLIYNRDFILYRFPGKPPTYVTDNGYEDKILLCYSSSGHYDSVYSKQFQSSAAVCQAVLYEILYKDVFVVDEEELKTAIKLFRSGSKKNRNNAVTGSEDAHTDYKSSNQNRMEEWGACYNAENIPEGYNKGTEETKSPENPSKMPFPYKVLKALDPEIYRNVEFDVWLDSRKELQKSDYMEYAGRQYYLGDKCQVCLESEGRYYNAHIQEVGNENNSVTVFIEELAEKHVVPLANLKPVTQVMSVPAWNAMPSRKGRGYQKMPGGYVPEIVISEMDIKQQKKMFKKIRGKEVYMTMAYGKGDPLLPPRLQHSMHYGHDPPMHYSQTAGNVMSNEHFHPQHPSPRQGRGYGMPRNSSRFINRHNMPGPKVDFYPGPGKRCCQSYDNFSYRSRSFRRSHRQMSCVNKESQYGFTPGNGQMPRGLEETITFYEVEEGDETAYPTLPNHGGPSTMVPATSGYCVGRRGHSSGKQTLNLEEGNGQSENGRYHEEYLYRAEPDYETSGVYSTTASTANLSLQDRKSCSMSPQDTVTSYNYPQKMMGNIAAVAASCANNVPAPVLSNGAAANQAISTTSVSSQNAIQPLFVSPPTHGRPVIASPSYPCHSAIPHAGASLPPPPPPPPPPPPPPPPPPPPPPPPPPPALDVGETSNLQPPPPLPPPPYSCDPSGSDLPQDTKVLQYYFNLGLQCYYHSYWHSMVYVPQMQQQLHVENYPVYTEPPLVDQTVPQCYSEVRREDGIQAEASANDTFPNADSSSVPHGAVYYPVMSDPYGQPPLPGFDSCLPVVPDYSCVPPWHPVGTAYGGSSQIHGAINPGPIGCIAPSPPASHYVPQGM
Summary of the method: (§1)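 Global-median-normalised Spectronaut label-free quantities were compared by unpaired t-test, and values are average log2 ratios of fragment over vehicle. Only proteins with ≥2 unique peptides were used. HEK293T lysate (495 µg per sample) was treated in triplicate with fragment at 200 µM or vehicle for 3 h and then with Biotin-Ahx-Ub-VS at 0.5 µM final for 1 h. Labelled DUBs were then NeutrAvidin-enriched, digested with LysC and trypsin, and run by diaPASEF LC-MS/MS.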

ATXN3 = ATXN3 (UniProt P54252)
Sequence of ATXN3 (P54252 whole entry): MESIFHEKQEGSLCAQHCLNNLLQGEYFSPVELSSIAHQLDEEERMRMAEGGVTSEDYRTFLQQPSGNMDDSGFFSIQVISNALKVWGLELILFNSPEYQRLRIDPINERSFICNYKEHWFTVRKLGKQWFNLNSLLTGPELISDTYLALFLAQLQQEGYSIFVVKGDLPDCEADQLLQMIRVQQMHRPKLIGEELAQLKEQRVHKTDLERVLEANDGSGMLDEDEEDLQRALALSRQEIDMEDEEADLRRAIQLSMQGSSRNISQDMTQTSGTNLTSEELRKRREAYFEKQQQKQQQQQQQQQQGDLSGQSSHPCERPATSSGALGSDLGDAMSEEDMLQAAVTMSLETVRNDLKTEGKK
Summary of the method: as §1

BAP1 = target: T2, BAP1 (UniProt Q92560)
T2 sequence (whole entry): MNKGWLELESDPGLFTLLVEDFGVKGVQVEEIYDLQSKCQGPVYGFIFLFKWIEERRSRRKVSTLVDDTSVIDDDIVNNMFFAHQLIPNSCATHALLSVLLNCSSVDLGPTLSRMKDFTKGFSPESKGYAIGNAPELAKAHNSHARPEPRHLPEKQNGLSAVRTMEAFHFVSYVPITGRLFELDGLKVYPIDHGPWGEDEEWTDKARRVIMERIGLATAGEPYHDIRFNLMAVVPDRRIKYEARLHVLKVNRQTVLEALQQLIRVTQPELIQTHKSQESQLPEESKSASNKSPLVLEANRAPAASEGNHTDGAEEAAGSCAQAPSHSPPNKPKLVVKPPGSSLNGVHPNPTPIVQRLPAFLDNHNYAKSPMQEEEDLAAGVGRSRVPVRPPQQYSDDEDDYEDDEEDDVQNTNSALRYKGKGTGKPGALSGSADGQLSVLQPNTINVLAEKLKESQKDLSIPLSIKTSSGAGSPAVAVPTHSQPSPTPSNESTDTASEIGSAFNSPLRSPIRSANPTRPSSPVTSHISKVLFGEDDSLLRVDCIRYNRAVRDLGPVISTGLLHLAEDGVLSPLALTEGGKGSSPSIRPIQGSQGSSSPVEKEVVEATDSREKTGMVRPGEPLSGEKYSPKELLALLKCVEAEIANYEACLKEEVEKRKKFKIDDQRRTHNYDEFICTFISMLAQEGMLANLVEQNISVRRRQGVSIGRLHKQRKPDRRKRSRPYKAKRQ
Summary of the method: as §1

EIF3F = EIF3F (UniProt O00303)
Sequence of EIF3F (O00303 whole entry): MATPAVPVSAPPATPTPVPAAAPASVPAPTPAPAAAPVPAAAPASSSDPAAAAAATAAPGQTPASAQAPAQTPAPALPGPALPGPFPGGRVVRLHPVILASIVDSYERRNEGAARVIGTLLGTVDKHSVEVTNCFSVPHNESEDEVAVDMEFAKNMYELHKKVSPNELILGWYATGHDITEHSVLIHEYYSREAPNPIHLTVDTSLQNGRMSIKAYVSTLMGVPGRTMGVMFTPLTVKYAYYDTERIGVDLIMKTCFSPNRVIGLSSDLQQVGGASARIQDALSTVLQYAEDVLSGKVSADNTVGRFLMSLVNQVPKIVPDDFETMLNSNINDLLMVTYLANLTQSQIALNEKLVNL
Summary of the method: as §1

EIF3H = EIF3H (UniProt O15372)
Sequence of EIF3H (O15372 whole entry): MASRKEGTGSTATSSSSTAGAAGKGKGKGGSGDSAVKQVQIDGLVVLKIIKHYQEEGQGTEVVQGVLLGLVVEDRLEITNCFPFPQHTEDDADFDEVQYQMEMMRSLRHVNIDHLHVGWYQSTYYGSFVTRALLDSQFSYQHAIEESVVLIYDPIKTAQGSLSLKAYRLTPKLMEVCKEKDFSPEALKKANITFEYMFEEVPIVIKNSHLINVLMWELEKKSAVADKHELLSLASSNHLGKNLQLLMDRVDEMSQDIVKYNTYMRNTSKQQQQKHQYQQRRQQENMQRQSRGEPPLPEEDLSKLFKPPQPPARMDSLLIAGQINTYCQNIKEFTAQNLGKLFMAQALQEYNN
Summary of the method: as §1

FAM105A = target: T3, FAM105A (UniProt Q9NUU6)
T3 sequence (whole entry): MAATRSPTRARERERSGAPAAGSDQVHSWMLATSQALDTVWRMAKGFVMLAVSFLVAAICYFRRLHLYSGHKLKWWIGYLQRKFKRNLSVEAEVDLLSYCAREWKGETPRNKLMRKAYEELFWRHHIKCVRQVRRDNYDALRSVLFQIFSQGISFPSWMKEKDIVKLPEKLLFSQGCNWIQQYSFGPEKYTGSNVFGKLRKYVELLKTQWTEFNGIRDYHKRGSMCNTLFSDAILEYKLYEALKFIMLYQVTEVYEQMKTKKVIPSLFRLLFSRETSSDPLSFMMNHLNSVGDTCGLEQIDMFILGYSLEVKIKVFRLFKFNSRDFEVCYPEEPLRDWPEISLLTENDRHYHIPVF
Summary of the method: as §1

OTUB1 = OTUB1 (UniProt Q96FW1)
Sequence of OTUB1 (Q96FW1 whole entry): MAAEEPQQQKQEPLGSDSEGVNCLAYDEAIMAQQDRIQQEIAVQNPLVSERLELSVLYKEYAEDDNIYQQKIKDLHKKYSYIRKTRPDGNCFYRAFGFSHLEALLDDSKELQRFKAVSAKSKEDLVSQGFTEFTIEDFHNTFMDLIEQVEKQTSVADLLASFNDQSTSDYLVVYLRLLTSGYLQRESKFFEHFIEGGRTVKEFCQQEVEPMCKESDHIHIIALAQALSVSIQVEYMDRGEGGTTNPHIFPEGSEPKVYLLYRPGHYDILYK
Summary of the method: as §1

OTUD4 = target: T4, OTUD4 (UniProt Q01804)
T4 sequence (whole entry): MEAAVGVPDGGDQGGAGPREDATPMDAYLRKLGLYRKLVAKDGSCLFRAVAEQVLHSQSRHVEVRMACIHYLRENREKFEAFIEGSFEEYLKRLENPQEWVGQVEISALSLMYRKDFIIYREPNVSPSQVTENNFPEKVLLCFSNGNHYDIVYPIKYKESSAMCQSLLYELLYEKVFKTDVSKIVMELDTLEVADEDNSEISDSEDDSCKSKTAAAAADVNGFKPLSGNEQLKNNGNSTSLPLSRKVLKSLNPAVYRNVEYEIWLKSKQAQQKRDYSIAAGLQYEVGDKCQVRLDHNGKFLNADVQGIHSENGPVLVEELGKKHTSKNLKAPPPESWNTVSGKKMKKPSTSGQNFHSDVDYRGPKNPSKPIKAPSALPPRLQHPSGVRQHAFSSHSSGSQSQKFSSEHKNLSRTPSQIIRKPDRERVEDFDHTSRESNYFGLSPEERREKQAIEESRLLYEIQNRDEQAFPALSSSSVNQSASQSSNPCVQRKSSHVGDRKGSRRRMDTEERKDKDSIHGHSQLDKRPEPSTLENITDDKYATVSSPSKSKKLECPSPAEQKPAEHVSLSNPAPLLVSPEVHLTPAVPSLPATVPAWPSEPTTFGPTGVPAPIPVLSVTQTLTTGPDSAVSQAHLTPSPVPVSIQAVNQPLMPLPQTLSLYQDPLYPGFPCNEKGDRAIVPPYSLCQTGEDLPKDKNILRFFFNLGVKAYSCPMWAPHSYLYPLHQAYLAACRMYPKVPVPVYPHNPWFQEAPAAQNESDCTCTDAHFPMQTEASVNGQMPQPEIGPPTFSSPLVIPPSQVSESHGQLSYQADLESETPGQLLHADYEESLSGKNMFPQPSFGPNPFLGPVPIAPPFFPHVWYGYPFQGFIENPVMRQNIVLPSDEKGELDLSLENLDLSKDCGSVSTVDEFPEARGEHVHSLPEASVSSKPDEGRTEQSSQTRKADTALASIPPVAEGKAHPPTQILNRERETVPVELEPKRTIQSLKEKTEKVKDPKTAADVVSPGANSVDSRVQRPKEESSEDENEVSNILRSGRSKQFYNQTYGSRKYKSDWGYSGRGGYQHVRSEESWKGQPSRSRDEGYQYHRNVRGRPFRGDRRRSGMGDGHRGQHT
Summary of the method: as §1

OTUD5 = target: T5, OTUD5 (UniProt Q96G74)
T5 sequence (whole entry): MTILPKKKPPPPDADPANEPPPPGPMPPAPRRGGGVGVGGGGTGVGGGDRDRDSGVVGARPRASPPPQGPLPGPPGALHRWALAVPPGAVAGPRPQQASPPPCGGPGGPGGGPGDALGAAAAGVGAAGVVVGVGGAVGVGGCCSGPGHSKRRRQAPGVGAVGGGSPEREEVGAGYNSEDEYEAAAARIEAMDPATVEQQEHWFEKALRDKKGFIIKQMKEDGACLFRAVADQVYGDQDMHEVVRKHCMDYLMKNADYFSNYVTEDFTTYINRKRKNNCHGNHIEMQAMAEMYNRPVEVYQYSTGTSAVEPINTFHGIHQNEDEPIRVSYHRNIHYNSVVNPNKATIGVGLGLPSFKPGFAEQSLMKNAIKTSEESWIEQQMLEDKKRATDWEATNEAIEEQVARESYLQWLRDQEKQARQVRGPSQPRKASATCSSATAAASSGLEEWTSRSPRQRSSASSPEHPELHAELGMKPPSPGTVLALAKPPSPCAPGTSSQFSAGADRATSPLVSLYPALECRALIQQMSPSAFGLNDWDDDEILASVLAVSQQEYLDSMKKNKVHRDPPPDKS
Summary of the method: as §1

Compound | log2 ratio of Biotin-Ahx-Ub-VS probe labelling (ALG13) | log2 ratio of Biotin-Ahx-Ub-VS probe labelling (ATXN3) | log2 ratio of Biotin-Ahx-Ub-VS probe labelling (BAP1) | log2 ratio of Biotin-Ahx-Ub-VS probe labelling (EIF3F) | log2 ratio of Biotin-Ahx-Ub-VS probe labelling (EIF3H) | log2 ratio of Biotin-Ahx-Ub-VS probe labelling (FAM105A) | log2 ratio of Biotin-Ahx-Ub-VS probe labelling (OTUB1) | log2 ratio of Biotin-Ahx-Ub-VS probe labelling (OTUD4) | log2 ratio of Biotin-Ahx-Ub-VS probe labelling (OTUD5)
Cc1cccc(C)c1NC(=O)CCl | 0.022 | -0.224 | -3.62 (active) | -0.276 | 0.122 | 0.266 | -0.261 | -0.228 | -0.42
Cl.O=C(CCl)NCc1ccnc(Oc2ccccc2F)c1 | 0.177 | -0.51 | -3.99 (active) | -0.072 | -0.589 | -0.0684 | -0.232 | -0.244 | -0.524
O=C(CCl)Nc1cc(Cl)ccc1-n1cncn1 | 0.0898 | -0.881 | -3 (active) | -0.457 | 0.376 | 0.14 | -0.487 | -0.779 | -1.05 (active)
CC(NC(=O)CCl)c1cnn(C2CC2)c1 (stereo not given) | 0.171 | -0.145 | -2.22 (active) | -0.625 | 0.172 | -0.0989 | -0.137 | -0.268 | -0.626
Cl.O=C(CCl)N1CCc2ncncc2C1 | -0.17 | -0.297 | -0.732 | -0.328 | -0.29 | 0.0971 | -0.263 | -0.304 | -0.373
O=C(CCl)N1CCN(C(=O)Nc2ccccc2)CC1 | 0.164 | -0.281 | -0.529 | 0.181 | 0.232 | 0.233 | 0.155 | 0.0219 | -0.224
COCC[C@@H](NC(=O)CCl)c1ccccc1 | -0.555 | -0.208 | -1.89 (active) | -0.137 | -0.017 | 0.268 | -0.131 | -0.138 | -0.197
COCC1C=CCCN1C(=O)CCl (stereo not given) | 0.0362 | -0.232 | -0.527 | -0.011 | 0.276 | 0.371 | 0.0515 | -0.452 | -0.298
CC1(NC(=O)CCl)CCS(=O)(=O)C1 (stereo not given) | -0.0745 | -0.753 | -1.37 (active) | -0.345 | 0.186 | 0.0573 | -0.246 | -0.934 | -0.673
O=C(CCl)N1CCc2sccc2C1 | -0.104 | -0.969 | -0.988 | -0.211 | -0.00567 | -0.348 | -0.126 | -0.819 | -0.923
O=C(CCl)N1CCC(C(=O)N2CCCC2)CC1 | 0.141 | -0.319 | -0.206 | -0.123 | -0.0247 | -0.324 | -0.0283 | 0.178 | -0.137
O=C(CCl)N(C1=CCCCC1)C1CC1 | 0.101 | -0.0892 | -0.204 | -0.311 | 0.314 | 0.173 | -0.159 | 0.037 | -0.182
Cl.Cn1nccc1C(NC(=O)CCl)c1ccccc1 (stereo not given) | -0.0316 | -0.49 | -4.27 (active) | -0.145 | 0.106 | 0.0639 | -0.173 | -0.894 | -0.379
O=C(CCl)Nc1nnc(CC(F)(F)F)o1 | -0.0296 | -0.129 | -0.573 | -0.0944 | 0.23 | 0.0181 | 0.15 | -0.445 | -0.385
CC1CCc2onc(CNC(=O)CCl)c2C1 (stereo not given) | 0.206 | 0.065 | -1.22 (active) | -0.165 | -0.00651 | 0.123 | 0.048 | -0.0637 | 0.0465
